Test results: PubChem BioAssay AID2401 (Southern Research Specialized Biocontainment Screening …, 2010)
Screen size: about 2,200 compounds; about 530 (24%) were called active.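 How the source made its calls: active means inhibition above a set limit at one or more concentrations of the dose series; inactive means inhibition under that limit at every dose.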 Only a sample is shown. Entries with a potency or affinity are not part of this list.

Assay: nmpC-GFP reporter counter-screen in S. Typhimurium, dose response, counter-screen for PhoP regulon inhibitor project, Salmonella Typhimurium, GFP fluorescence (AID 2401);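 further: S. typhimurium with Mg-insensitive nmpC-GFP reporter grown at 10 µM Mg2+; drop in reporter fluorescence reflects general culture growth inhibition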
Details: 4 h; series mostly up to 150 µM

SMILES | outcome
CCc1ccccc1NC(=O)c1nnn(CC(=O)Nc2cccc(C)c2C)c1N | inactive
CC1CC(C)CN(CCCSc2ccccc2)C1 (stereo not drawn) | inactive
COc1cccc(NC(=O)CNC(=O)c2cccs2)c1 | inactive
COCC(=O)N(Cc1ccco1)c1nnc(C2CCOC2)s1 (stereo not drawn) | inactive
Cc1ccc(C(C)C)cc1C(=O)CC1(O)C(=O)N(C)c2ccccc21 (stereo not drawn) | inactive
COC(=O)CSc1nc(SCc2ccccc2Cl)nc2c1CCCC2 | inactive
CCOC(=O)c1[nH]c2ccccc2c1NC(=O)C(C)(C)C | inactive
COc1ccc2nc(Nc3nc4cc5c(cc4s3)OCCO5)sc2c1 | inactive
NNc1nc2c(-c3cccc(C(F)(F)F)c3)nnn2c2ccccc12 | inactive
COc1ccc2oc(=O)cc(C)c2c1 | inactive
COc1cccc(C(=O)Oc2c(CN3CCOCC3)cc(Cl)c3cccnc23)c1 | inactive
COc1ccccc1N1CCN(C(CNS(=O)(=O)c2ccccc2)c2cccnc2)CC1 (stereo not drawn) | inactive
c1coc(CNc2c3c(nc4ncnn24)CCCC3)c1 | inactive
O=C(NNc1nc(-c2ccccc2)cs1)c1ccco1 | inactive
COCCNS(=O)(=O)c1cccn1-c1ncc(C(F)(F)F)cc1Cl | inactive
CC(=O)c1c(C)n([O-])c2cc(F)c(F)cc2[n+]1=O | inactive
CCOC(=O)CN(C)Cc1c[nH]c2ccccc12 | inactive
O=c1c2cc(Br)ccc2nc(-c2ccccc2)n1O | inactive
N#Cc1c(-c2ccco2)cc(-c2ccc(F)cc2)nc1N | inactive
O=C1N2CCCc3cccc(c32)C12Nc1ccccc1S2 (stereo not drawn) | inactive
CN1CCN(C(c2cccc(C(F)(F)F)c2)c2nnnn2C(C)(C)C)CC1 (stereo not drawn) | inactive
C#CCN1C(=O)C(O)(CC(=O)c2ccc(OC)c(OC)c2)c2ccccc21 (stereo not drawn) | inactive
CCCCn1cnc2sc(-c3ccccc3)cc2c1=O | inactive
O=C(Nc1ccc2c(c1)OCO2)c1cnn2cccnc12 | inactive
CN(C)S(=O)(=O)Oc1ccsc1C(=O)Nc1ccccc1Cl | inactive

SMILES | outcome
CCSc1cc(N2CCCC2)nc(-c2cccc(C)c2)n1 | inactive
CC(C)c1ccc(C2C3CSCC=C3C(C#N)=C(N)C2(C#N)C#N)cc1 (stereo not drawn) | inactive
Cn1c(CN2CCCCC2)nc2cc(NS(=O)(=O)c3ccc(Cl)cc3)ccc21 | inactive
COc1ccc(S(=O)(=O)N2Cc3ccccc3CC2C(=O)N2CCOCC2)cc1OC (stereo not drawn) | inactive
Clc1ccc(SCCCCn2ccnc2)cc1 | inactive
O=c1[nH]c(NNC(=S)NCc2ccccc2)nc2c1C1(CCCCC1)Cc1ccccc1-2 | inactive
O=S1(=O)C=CC(Nc2cccc(Cl)c2)C1 (stereo not drawn) | inactive
O=C(CSc1nnc2c(Cl)cc(Cl)cn12)NC1CCS(=O)(=O)C1 (stereo not drawn) | inactive
CCc1cccc(NC(=O)Nc2cccs2)c1 | inactive
COc1cccc2c(=O)c3c(cnn3C)n(C)c12 | inactive
COC(=O)c1cccc(NC(=O)CCCOc2ccccc2)c1 | inactive
O=C(NCc1cccs1)c1cccc(Nc2nc3ccc(Br)cc3[nH]2)c1 | inactive
Cn1c(=O)n(CC(=O)Nc2ccccc2)c2ccccc21 | inactive
O=C(O)C1CC=CCC1C(=O)NC12CC3CC(CC(C3)C1)C2 (stereo not drawn) | inactive
O=C(OCc1nnc(-c2ccccc2)o1)c1ccc(S(=O)(=O)NCc2ccco2)cc1 | inactive
Cc1ccc(NC(=O)CCN2CCc3ccccc3C2)cc1 | inactive
Cc1ccc(C[n+]2cc(-c3ccc(Cl)cc3)n3c2CCC3)cc1 | inactive
COc1ccc(-c2csc(NC(=O)C3CCCO3)n2)cc1 (stereo not drawn) | inactive
CCOC(=S)SCC(=O)Nc1nc(-c2ccccc2)cs1 | inactive
Cc1nc(NC(=O)c2ccccc2)sc1-c1csc(Nc2ccc(F)cc2)n1 | inactive
CN(C)CC(=O)Nc1nc(-c2ccccc2)cs1 | inactive
CCOC(=O)C1=C(C)N(CCO)C(=O)NC1c1cccc(O)c1 (stereo not drawn) | inactive
CCCNC(=O)CSc1nnc(C)s1 | inactive
Cc1nc2c(Cl)cccc2c2c1CC(CBr)O2 (stereo not drawn) | inactive
CCC1=NNc2cccc3c(OC)ccc1c23 | inactive

SMILES | outcome
COc1ccc(-c2c/c(=N\c3nc(-c4ccccc4)c(C)s3)c3ccccc3o2)cc1O | inactive
COC(=O)c1c(C)oc2ccc(NS(=O)(=O)c3cccs3)cc12 | inactive
O=C(CCNS(=O)(=O)c1cccc2nsnc12)NCc1cccs1 | inactive
O=C(NCc1cccs1)[C@@H]1CSC2c3ccccc3C(=O)N21 (stereo partly drawn) | inactive
Nc1cc(N)nc(SCc2cc(=O)oc3cc4c(cc23)CCC4)n1 | inactive
CCCn1c(SCC(=O)c2c(C)[nH]c(C)c2C(=O)OCC)nc2ccccc21 | inactive
O=C(CCCN1C(=O)CCC1=O)Nc1ccc2c(c1)OCCO2 | inactive
CCCCn1nnnc1NCc1cc(OC)c(OC)cc1OC | inactive
CCCCCNS(=O)(=O)c1cc(C)ccc1OC | inactive
Cc1ccc(S(=O)(=O)NCCC(=O)OCn2nnc3ccccc3c2=O)cc1 | inactive
COc1ccc(-c2nnn(CC(=O)N(Cc3ccco3)C(C(=O)NCC3CCCO3)c3ccco3)n2)cc1 (stereo not drawn) | inactive
COC(=O)c1cc(C#N)c(Oc2ccc(F)cc2)nc1C | inactive
O=C1C(c2ccc(F)cc2)N(Cc2ccc3c(c2)OCO3)C(=O)CN1C1CCCCCC1 (stereo not drawn) | inactive
Cc1ccc(-c2[nH]c(-c3ccc(Cl)cc3)nc2SCC(=O)NCC2CCCO2)cc1 (stereo not drawn) | inactive
COc1cc(C(=O)NC(=S)Nc2ccc3oc(=O)ccc3c2)cc(OC)c1OC | inactive
Cc1nc(N2CCN(c3ccccc3)CC2)nc2c1C(=O)CC(C)C2 (stereo not drawn) | inactive
O=C(Nc1ccc2oc(-c3ccc(Cl)c(Cl)c3)nc2c1)c1ncn[nH]1 | inactive
O=C(COC(=O)c1cn(-c2ccccc2)nc1-c1ccccc1)c1cccc([N+](=O)[O-])c1 | inactive
CCc1ccc(C(c2c(C)nn(-c3ccccc3)c2N)c2c(C)nn(-c3ccccc3)c2N)cc1 | inactive
O=C(NCc1ccccn1)c1cn(-c2ccccc2)nc1-c1ccc(Cl)cc1 | inactive
O=C(OCc1ccccc1)c1cn(-c2ccccc2)nc1-c1ccncc1 | inactive
C/C(=N\N=C(/N)SC1CC(=O)N(c2cccc(Cl)c2)C1=O)c1cccs1 (stereo not drawn) | inactive
Cc1ccc(-n2ncc3c(N4CCN(c5ccccc5)CC4)ncnc32)c(C)c1 | inactive
